How the values were obtained:
Experiment in all cases: thermal shift delta Tm vs DMSO control; higher = stronger stabilization (binding)
Conditions in all cases: 12.5 µM; protein concentration 2 µM
[1] = tested on: LOC_OS01G01410-cb001
Method in brief: (§1)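 Thermal shift values come from differential scanning fluorimetry on purified rice kinase domains made in E. coli, with melting temperatures obtained from Boltzmann fits. Samples of 19.5 μl held 2 μM kinase, 100 mM potassium phosphate pH 7.5, 150 mM NaCl, 10% glycerol, 5 × SYPRO Orange and compound in DMSO, and were heated from 25°C to 95°C at 0.05°C/s. Each shift is a triplicate mean relative to the DMSO-only protein sample.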

[2] = tested on: LOC_OS01G02750-cb003
Method in brief: as §1

[3] = tested on: LOC_OS01G10900-cb004
Method in brief: as §1

[4] = tested on: LOC_OS01G13800-cb001
Method in brief: as §1

[5] = tested on: LOC_OS01G14860-cb001
Method in brief: as §1

[6] = tested on: LOC_OS01G21960-cb002
Method in brief: as §1

[7] = tested on: LOC_OS01G39600-cb002
Method in brief: as §1

[8] = tested on: LOC_OS01G48390-cb002
Method in brief: as §1

[9] = tested on: LOC_OS01G51400-cb002
Method in brief: as §1

[10] = tested on: T1, LOC_OS01G52050-cb004
T1 sequence (whole entry): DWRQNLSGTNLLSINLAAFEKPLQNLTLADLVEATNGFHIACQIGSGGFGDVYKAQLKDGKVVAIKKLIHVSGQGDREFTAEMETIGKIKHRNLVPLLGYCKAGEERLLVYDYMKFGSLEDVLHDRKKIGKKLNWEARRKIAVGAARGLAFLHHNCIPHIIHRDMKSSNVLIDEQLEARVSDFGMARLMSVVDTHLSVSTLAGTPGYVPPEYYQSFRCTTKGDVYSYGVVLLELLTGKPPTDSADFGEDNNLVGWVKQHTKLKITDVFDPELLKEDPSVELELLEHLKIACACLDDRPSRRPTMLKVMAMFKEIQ
Method in brief: as §1
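Further: purified Escherichia coli-expressed rice kinase domain construct.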

SMILES	thermal shift delta Tm [1] [°C]	thermal shift delta Tm [2] [°C]	thermal shift delta Tm [3] [°C]	thermal shift delta Tm [4] [°C]	thermal shift delta Tm [5] [°C]	thermal shift delta Tm [6] [°C]	thermal shift delta Tm [7] [°C]	thermal shift delta Tm [8] [°C]	thermal shift delta Tm [9] [°C]	thermal shift delta Tm [10] [°C]
COc1cc2ncnc(Nc3cccc(Cl)c3F)c2cc1OC(=O)N1CCN(C)C[C@H]1C	0.74	0.31	0.52	-0.2	0.07	0.37	-0.74	0.45	0.35	-0.17
Oc1ccc(-c2nc(-c3ccc(F)cc3)c(-c3ccncc3)[nH]2)cc1	1.39	0.58	0.58	0.18	2.36	0.98	-0.06	0.38	0.01	0.5
Cc1c[nH]c2nc(Nc3ccc(N4CCN(C)CC4)c(F)c3)nc(-c3cccc(CC#N)c3)c12	6.3	6.99	3.64	0.12	5.41	4.45	9.35	5.5	1.14	13.5
N#Cc1cccc(-c2c[nH]c3ncnc(N4CCOCC4)c23)c1	0.72	2.58	0.72	0.32	1.47	1	1.94	0.73	0.58	1.08
CN(C)C/C=C/C(=O)Nc1ccc(C(=O)Nc2cccc(Nc3ncc(Cl)c(-c4c[nH]c5ccccc45)n3)c2)cc1	4.03	6.62	0.47	1.95	7.28	4.75	2.35	3.99	1.75	9.77
CNC(=O)c1ccccc1Nc1cc(Nc2ccc(N3CCOCC3)cc2OC)ncc1C(F)(F)F	0.48	1.23	0.53	1.17	1.05	1.09	0.34	0.58	0.74	5.73
Cc1cn(-c2cc(NC(=O)c3ccc(C)c(Nc4nccc(-c5cccnc5)n4)c3)cc(C(F)(F)F)c2)cn1 [Nilotinib (AMN-107)]	1.05	0.56	0.78	-0.11	0.32	0.28	0.67	0.45	0.48	-0.02
Cc1c(NC(=O)c2ccc(C(C)(C)C)cc2)cccc1-c1cn(C)c(=O)c(Nc2ccc(C(=O)N3CCOCC3)cc2)n1	0.18	0.71	-1.08	0.18	-0.01	0.66	2.2	0.86	0.2	-0.23
CC[C@@H](N)CNc1ccnc(-c2cc(-c3cnn(C)c3)ccc2O)n1	0.15	2.58	0.85	-0.28	2.58	2.15	-0.05	1.98	0.28	1.98
Cc1nc(Nc2ncc(C(=O)Nc3c(C)cccc3Cl)s2)cc(N2CCN(CCO)CC2)n1 [Dasatinib]	1.38	0.59	4.47	0.61	0.27	1.22	5.93	0.6	0.66	0.79
O=C(c1ccc(/C=C/c2n[nH]c3ccccc23)cc1)N1CCNCC1	5.18	3.06	1.43	-0.18	1.8	2.42	5.76	5.36	1.16	7.26
CCN(CC)CCCC(C)Nc1ccnc2cc(Cl)ccc12 (stereo not given) [Chloroquine Phosphate]	0.08	1.04	0.14	0.44	0.13	0.63	-0.06	-0.02	0	-0.11
CC(C)(C)c1nc(-c2cccc(NS(=O)(=O)c3c(F)cccc3F)c2F)c(-c2ccnc(N)n2)s1	1.54	0.76	0.26	0.08	8.58	1.84	-9.31	0.37	0.33	1.56
COC(=O)c1ccc2c(c1)NC(=O)/C2=C(\Nc1ccc(N(C)C(=O)CN2CCN(C)CC2)cc1)c1ccccc1 [Nintedanib (BIBF 1120)]	2.25	-0.82	0.18	-0.11	1.18	0.47	1.74	1.19	0.18	1.07
N#Cc1ccc2[nH]c(O)c(-c3ccc(CN4CCOCC4)cn3)c2c1	0.79	1.84	0.41	-0.53	6.12	0.79	1.95	1.33	0.34	0.44
NC(=O)c1cnc2[nH]ccc2c1N[C@@H]1[C@@H]2CC3C[C@H]1C[C@@](O)(C3)C2	3.91	3.77	1	0.16	5.61	2.38	5.22	4.09	0.18	4.66
CCNC(=O)Nc1ccc(-c2nc(N3CCOC[C@@H]3C)c3c(n2)C(C)(C)S(=O)(=O)C3)cc1	0.67	1.05	0.47	0.09	0.6	0.34	-0.26	-0.02	0.22	3.06
COCCNCc1ccc(-c2cc3nccc(Oc4ccc(NC(=O)C5(C(=O)Nc6ccc(F)cc6)CC5)cc4F)c3s2)nc1 [Sitravatinib (MGCD516)]	4.2	7.38	4.89	-0.17	3.69	0.72	0.85	6.78	0.58	4.17
COc1ccc(CNC(=O)Nc2ncc([N+](=O)[O-])s2)cc1	0.9	0.85	0.34	0.54	3.27	1.49	-4.25	0.63	-0.45	0.42
Cc1cc(NC(=O)c2cccc(NC(=O)/C=C/CN(C)C)c2)ccc1Nc1nccc(-c2cccnc2)n1	1.77	1.69	4.22	0.46	1.25	1.6	6.45	1.99	0.73	0.75
O=C(O)[C@]1(Cc2cccc(Nc3nccs3)n2)CC[C@@H](Oc2cccc(Cl)c2F)CC1	1.81	1.68	3.48	-1.25	5.16	1	2.55	3.01	-0.7	13.5

SMILES	thermal shift delta Tm [1] [°C]	thermal shift delta Tm [2] [°C]	thermal shift delta Tm [3] [°C]	thermal shift delta Tm [4] [°C]	thermal shift delta Tm [5] [°C]	thermal shift delta Tm [6] [°C]	thermal shift delta Tm [7] [°C]	thermal shift delta Tm [8] [°C]	thermal shift delta Tm [9] [°C]	thermal shift delta Tm [10] [°C]
CN1CCN(c2cccc(Nc3nc4c(-c5ccc(S(C)(=O)=O)cc5)cccn4n3)c2)CC1	2.06	0.63	1.02	-0.37	0.51	1.39	2.12	1.12	0.39	2.68
Cc1c(NC(=O)OC[C@@H]2COCCN2)cn2ncnc(Nc3ccc4c(cnn4Cc4cccc(F)c4)c3)c12	0.88	-0.18	0.06	0.7	0.19	0.52	0.91	0.07	0.14	0.23
Cc1ccc([N+](=O)[O-])cc1S(=O)(=O)N(C)/N=C/c1cnc2ccc(Br)cn12	1.6	11.6	7.32	0.52	8.02	3.8	1.85	1.1	0.2	11.7
C[C@H](Nc1ncnc2[nH]cnc12)c1cc2ccc(F)cc2nc1-c1ccccn1	0.51	2.1	0.26	0.16	0.16	0.92	-0.54	0.94	0.64	0.37
O=c1cc(-c2cccc3c2Sc2ccccc2S3)oc(N2CCOCC2)c1	0.6	-5.37	1.94	0.13	2.44	0.44	0.29	2.17	-0.12	-0.44
Cc1c[nH]c(/C=C2\C(=O)Nc3ccccc32)c1CCC(=O)O	1.48	0.9	0.02	0	1.61	0.56	4.55	1.99	0.25	1.77
Cc1cc(Nc2cc(N3CCN(C)CC3)nc(/C=C/c3ccccc3)n2)n[nH]1 [ENMD-2076 L-(+)-Tartaric acid]	2.38	2.56	1.86	-0.25	4.33	2.63	1.94	3.3	0.81	4.1
COc1cccc(-c2cc(=O)c3ccccc3o2)c1N	1.2	0.8	-0.05	0.1	0.1	-0.03	0.91	-0.01	0.02	0.01
O=C1NC(=O)/C(=C/c2ccc3c(c2)OC(F)(F)O3)S1	0.72	0.45	0.16	0.44	0.39	1.11	0.17	0.77	0.53	0.79
CCc1cncnc1N1CCN(Cc2nc3ccc(C(F)(F)F)cc3[nH]2)CC1	0.68	1.15	0.36	0.07	0.3	0.83	-0.18	0.61	0.42	0.17
COc1cc2c(c(OC)c1OC)-c1c(cc3c(c1OC)OCO3)CC(C)C(C)C2 (stereo not given) [Schisandrin B (Sch B)]	0.01	-0.07	0.21	-0.06	0.19	0.19	-3.57	0.18	0.24	-0.05
CC#CC(=O)Nc1ccc2ncnc(Nc3cccc(Br)c3)c2c1	2.55	1.15	2.56	0.12	1.15	0.48	-0.38	2.25	0.38	1.8
CSc1cccc(Nc2ncc3cc(-c4c(Cl)cccc4Cl)c(=O)n(C)c3n2)c1	0.57	0.56	1.7	0.31	0.06	0.55	-0.21	0.12	0.18	0.18
COc1cc2nccc(Oc3ccc(NC(=O)NC4CC4)c(Cl)c3)c2cc1C(N)=O [Lenvatinib (E7080)]	1.14	1.17	0.52	0.29	0.28	0.62	-0.02	0.47	0.04	0.33
CN1CCN(c2ccc(C(=O)Nc3n[nH]c4ccc(Cc5cc(F)cc(F)c5)cc34)c(NC3CCOCC3)c2)CC1 [Entrectinib (RXDX-101)]	2.21	2.9	4.99	-0.49	0.18	1.51	3.51	5.48	0.15	0.2
CS(=O)(=O)CCNCc1ccc(-c2ccc3ncnc(Nc4ccc(OCc5cccc(F)c5)c(Cl)c4)c3c2)o1 [Lapatinib]	3.23	7.61	1.97	0.94	1.79	2.25	3.93	1.79	1.92	6.04
CN1CCN(S(=O)(=O)c2ccc(-c3cnc(N)c(C(=O)Nc4cccnc4)n3)cc2)CC1	4.52	1.3	0.3	0.58	7.62	1.87	0.71	0.96	-0.02	1.17
COc1cc(OC)cc(-c2cc3cnc(N)nc3nc2NC(=O)NC(C)(C)C)c1	0.51	1.48	0.1	0.07	0.48	0.33	-0.76	0.85	0.05	1.75
COc1cc2/c(=N/c3ccc(Br)cc3F)nc[nH]c2cc1OCC1CCN(C)CC1 [Vandetanib (ZD6474)]	1.05	-0.06	0.86	-0.25	0.15	0.02	0.47	1.67	0.15	1.36
C[C@H](NC(=O)c1c(N)nn2cccnc12)c1cc2cccc(C#Cc3cnn(C)c3)c2c(=O)n1-c1ccccc1	-0.14	1.49	-0.2	0	0.51	0.17	0.28	0.19	0.28	2.08
